From PubChem BioAssay (EPA / NIEHS) come the findings set out here.

Values joined by “and” are separate entries in the source; they are usually repeats but may differ in a detail not shown here. Identical values can stand only once. Results filed as inconclusive are left out. A structure can be active in one record and inactive in another. Active and inactive are the calls of the source. How the source made its calls: active means hit-call score of the fitted dose curve at least 0.9, where 1 is the maximum; inconclusive means response in the unintended direction; inactive means score below 0.9.

The target in test [1] is Cellular tumor antigen p53 (Homo sapiens) (UniProt P04637). As to the kind of experiment: TOX21_p53_BLA_p3_ratio: Tox21 HCT-116 p53 Agonism Beta-lactamase Assay, Ratio, Phase 3 (AID 2283596). In outline: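 HCT116 p53-bla cells (4000/well) given compound in DMSO (217-fold dilution) after 5 h, incubated 16 h at 37C. CCF4-AM substrate 2 h at room temperature; 460/530 nm emission ratio, gain fitted against DMSO.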
Sequence of Cellular tumor antigen p53 (Homo sapiens) (P04637 whole entry, looked up): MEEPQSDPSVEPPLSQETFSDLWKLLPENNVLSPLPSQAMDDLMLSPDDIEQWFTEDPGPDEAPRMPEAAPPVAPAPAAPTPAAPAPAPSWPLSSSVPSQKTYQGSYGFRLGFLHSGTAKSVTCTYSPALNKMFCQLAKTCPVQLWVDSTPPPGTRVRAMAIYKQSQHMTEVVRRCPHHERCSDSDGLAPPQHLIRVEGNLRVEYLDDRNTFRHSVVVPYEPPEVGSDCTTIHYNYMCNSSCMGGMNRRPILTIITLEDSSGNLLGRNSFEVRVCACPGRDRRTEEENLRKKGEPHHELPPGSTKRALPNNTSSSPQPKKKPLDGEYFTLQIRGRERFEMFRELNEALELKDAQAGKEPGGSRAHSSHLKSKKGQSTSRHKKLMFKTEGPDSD

Test [2] is described as follows: TOX21_p53_BLA_p4_viability: Viability Assessment in the Tox21 HCT-116 p53 Agonism Beta-lactamase Assay, Phase 4 (AID 2283597).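 Further: hits lower the luminescence signal meaning cytotoxicity.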 In outline:
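HCT-116 p53-bla cells, 4000/well, dosed after 5 h attachment and incubated 16 h at 37 °C, 5% CO2. Viability from CellTiter-Glo ATP luminescence after 30 min at room temperature, taken after the beta-lactamase read; loss of signal indicates cytotoxicity.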

Test [3] addresses Cellular tumor antigen p53 (Homo sapiens) (UniProt P04637). As to the kind of experiment: TOX21_p53_BLA_p5_ratio: Tox21 HCT-116 p53 Agonism Beta-lactamase Assay, Ratio, Phase 5 (AID 2283599). An outline of the steps:
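HCT-116 cells carrying a p53-inducible beta-lactamase reporter were seeded at 4000 cells/well and dosed after 5 h with compound in DMSO (217-fold dilution). After 16 h at 37C, CCF4-AM substrate was added for 2 h, and the 460/530 nm emission ratio was scored as gain-of-signal versus DMSO.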

A short description of test [4]: TOX21_p53_BLA_p5_viability: Viability Assessment in the Tox21 HCT-116 p53 Agonism Beta-lactamase Assay, Phase 5 (AID 2283600). An outline of the steps:
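HCT-116 p53 beta-lactamase reporter cells, 4000/well, were exposed to compound (pin transfer, 217-fold dilution) for 16 hours at 37C. Cellular ATP was read by CellTiter-Glo luminescence after 30 min at room temperature.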

Test [5] has as its target Cellular tumor antigen p53 (Homo sapiens) (UniProt P04637). As to the kind of experiment: TOX21_p53_BLA_p4_ratio: Tox21 HCT-116 p53 Agonism Beta-lactamase Assay, Ratio, Phase 4 (AID 2283601). An outline of the steps: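 HCT116 cells carrying an inducible beta-lactamase reporter were plated at 4000 cells/well, rested 5 h, then exposed to compounds in DMSO (217-fold dilution) for 16 h at 37C. CCF4-AM substrate was loaded 2 h at room temperature; 460/530 nm emission ratio scored gain-of-signal versus DMSO.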

A short description of test [6]: Tanguay_ZF_120hpf_MORT_legacy: (Legacy) Oregon State University Tanguay Lab 120 Hour Post-fertilization zebrafish Assay for Mortality (AID 2283633).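 On AC50: fitted as increase in binary mortality versus DMSO negative control.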 An outline of the steps: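 Dechorionated Tropical 5D wild-type zebrafish embryos, one per well from 6 hpf, static exposure in 0.64% DMSO at 28C until 120 hpf. Mortality scored as binary by brightfield microscopy at 24 and 120 hpf.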

Test [7] in a line: Tanguay_ZF_120hpf_YSE_legacy: (Legacy) Oregon State University Tanguay Lab 120 Hour Post-fertilization zebrafish Assay for Yolk Sac Edema (AID 2283634).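 On AC50: actives raise the incidence of yolk sac edema above the DMSO baseline.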 In outline: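 Dechorionated Tropical 5D wild-type zebrafish embryos were exposed statically, one per well, from 6 to 120 hpf at 28C in 0.64% DMSO. Yolk sac edema was scored present/absent by brightfield at 120 hpf, and dead embryos were excluded.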

The nature of test [8]: Tanguay_ZF_120hpf_AXIS_legacy: (Legacy) Oregon State University Tanguay Lab 120 Hour Post-fertilization zebrafish Assay for Body Axis Malformation (AID 2283635).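 On AC50: potency for an increased fraction of larvae scored with body axis malformation.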 An outline of the steps:
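Dechorionated wild-type Tropical 5D zebrafish embryos, one per well, statically exposed from 6 hpf to 120 hpf at 28C in 0.64% DMSO final. Body axis malformation scored present/absent by brightfield microscopy at 120 hpf; dead embryos excluded.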

The nature of test [9]: Tanguay_ZF_120hpf_EYE_legacy: (Legacy) Oregon State University Tanguay Lab 120 Hour Post-fertilization zebrafish Assay for Eye Malformation (AID 2283636).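 Further: binary presence or absence of eye malformation scored by brightfield in 120 hpf larvae.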 In outline:
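Dechorionated wild-type Tropical 5D zebrafish embryos were exposed statically from 6 hpf, one per well, to 120 hpf at 28C in sealed, foil-covered plates with 0.64% DMSO. Eye malformation was scored present/absent by brightfield microscopy against DMSO controls.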

Test [10] can be described thus: Tanguay_ZF_120hpf_SNOU_legacy: (Legacy) Oregon State University Tanguay Lab 120 Hour Post-fertilization zebrafish Assay for Snout Malformation (AID 2283637). An outline of the steps: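 Tropical 5D wild-type zebrafish embryos, dechorionated with pronase at 4 hpf, were exposed singly from 6 hpf to 120 hpf statically at 28C in 0.64% DMSO. Snout malformation was scored present/absent by brightfield microscopy, fitted against DMSO.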

Regarding `ClC(Cl)=C(c1ccc(Cl)cc1)c1ccc(Cl)cc1`, the result in [1], in test [2], in test [3], in test [4], in test [5] and in test [6] was inactive. Moreover, the outcome in test [7], in [8], in test [9] and in test [10] was inactive.

Take `ClC1=C(Cl)[C@]2(Cl)[C@@H]3[C@H]4C[C@H]([C@@H]5O[C@H]45)[C@@H]3[C@@]1(Cl)C2(Cl)Cl`: the result in test [1], in [2], in test [3], in test [4], in test [5] and in test [6] was inactive. The outcome in test [9] and in test [10] was inactive. For the same compound, the figures for the concentration at half-maximal activity (AC50) in [7] and in test [8] were 72 µM (active) and 45.4 µM (active), respectively.

Consider `Nc1ccc(-c2ccc(N)cc2)cc1`, for which the result in test [1], in test [2], in test [3], in test [4], in test [5] and in test [6] was inactive. Moreover, the result in [7], in test [8], in test [9] and in [10] was inactive.

With `C=CC(=O)NCNC(=O)C=C`, the outcome in test [1], in test [2], in test [3], in test [4], in [5] and in test [6] was inactive. Moreover, the outcome in test [7], in test [8], in test [9] and in test [10] was inactive.

As for `Cc1ccc(O)c(C)c1`, the outcome in test [1], in [2], in test [3], in test [4], in [5] and in test [6] was inactive. Further, the call in test [7], in [8], in test [9] and in test [10] was inactive.

For `O=NN(c1ccccc1)c1ccccc1`, the result in test [1], in [2], in [3], in [4], in test [5] and in [6] was inactive. Also, the compound was called inactive in [7], in [8], in test [9] and in [10].

For the compound `C[C@]12CCC(=O)C=C1CC[C@@H]1[C@@H]2CC[C@]2(C)C(=O)CC[C@@H]12`, the outcome in test [1], in test [2], in test [3], in test [4], in [5] and in test [6] was inactive. For the same compound, the AC50 (as a rule, the concentration at which the activity in the assay is half-maximal) in test [7] is 36.2 µM (active); in [8] it was 40.2 µM (active); in test [9], 45.5 µM (active); in [10] it was 37.7 µM (active).

In the case of `CCC(C)c1cc([N+](=O)[O-])cc([N+](=O)[O-])c1O` (centres undefined), the AC50 in test [1] was 984 nM (active); in test [3], 3.4 µM (active); in test [5], 4.83 µM (active); in [6] it was 0.462 µM (active). The result in [1], in test [2], in test [4], in [7], in test [8] and in [9] was inactive. The call in [10] was inactive.

As to `Oc1c(Cl)c(Cl)c(Cl)c(Cl)c1Cl`, the half-maximal activity concentration (AC50) in [1] was 5.71 µM (active) and 1.86 µM (active); in test [3], 8.02 µM (active); in [5] it was 11.1 µM (active) and 2.43 µM (active); in test [6] it was 0.801 µM (active). Further, the compound was called inactive in test [2], in [3], in test [4], in [7], in test [8] and in test [9]. The result in test [10] was inactive.

On to `CC(C)C(=O)OCC(C)(C)C(OC(=O)C(C)C)C(C)C` (centres undefined), for which the outcome in test [1], in test [2], in test [3], in test [4], in test [5] and in [7] was inactive. In addition, the result in test [8], in test [9] and in [10] was inactive. For the same compound, the half-maximal activity concentration (AC50) in test [6] was 26.2 µM (active).

Consider `CCOC(=O)C(O)(c1ccc(Cl)cc1)c1ccc(Cl)cc1`, for which the concentration at half-maximal activity (AC50) in test [1] is 55.2 µM (active) and 50.6 µM (active); in [2], 59.7 µM (active) and 25.1 µM (active); in test [3], 80.1 µM (active) and 66.1 µM (active); in [4], 81.7 µM (active) and 24.7 µM (active); in test [5], 68.6 µM (active) and 60.8 µM (active). Further, the call in [6], in [7], in [8], in test [9] and in test [10] was inactive.

Consider `CC(C)(c1ccccc1)c1ccc(O)cc1`, for which the result in test [1], in test [3], in test [4], in [8] and in test [9] was inactive. The AC50 was 71 µM (active) and 65.8 µM (active) in test [2]; 73.1 µM (active) in [3]; 81.7 µM (active) and 70.4 µM (active) in test [5]; 19.1 µM (active) in test [6].

For `CCCCCCCCCC[N+](C)(C)CCCCCCCCCC`, the AC50 in test [1] was 74.3 µM (active) and 39.7 µM (active); in [2], 23.4 µM (active) and 21.1 µM (active); in [3], 72.9 µM (active) and 39.8 µM (active); in [4], 23 µM (active); in test [5] it was 26.8 µM (active) and 35 µM (active); in test [6], 13.6 µM (active). Besides, the outcome in test [7], in test [8], in test [9] and in [10] was inactive.

As to `OCC(O)CO`, the result in test [1], in test [2], in test [3], in [4] and in test [5] was inactive.

For the compound `Oc1ccc(C(c2ccc(O)cc2)(C(F)(F)F)C(F)(F)F)cc1`, the concentration at half-maximal activity (AC50) is 54200 nM (active) in test [1]; 63.7 µM (active) and 71.3 µM (active) in [2]; 72.8 µM (active) in test [3]; 72.3 µM (active) in test [4]; 57.3 µM (active) and 69.7 µM (active) in [5]; 33 µM (active) in [6]. In addition, the AC50 in [7] is 57.4 µM (active); in test [8], 58.3 µM (active); in test [9], 53.9 µM (active); in test [10] it was 53.8 µM (active). The result in test [1], in test [3] and in test [4] was inactive.
